# Assay results from PubChem BioAssay.
# How the values were obtained:
# [1] = tested on: Human papillomavirus type 1a protein E7 (residues 44-93); assay: small molecules binding HPV E7 44-93 – biochemical, small-molecule microarray, residues 44-93, 635 nm fluorescence, primary screen (AID 1108); conditions: fluorescence 635 nm, higher = more signal;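 also: E7 fragment applied at 1 µg/mL in TBST for 1 h at 4 C; score combines spot fluorescence with its signal to noise ratio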
# [2] = hepatitis C replication reporter changes, two-sided – Huh7 cells, luciferase reporter, HCV replication inhibitor project, primary screen (AID 1109); conditions: Huh7 HCV replicon luciferase reporter, 48 h; higher = more signal;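 also: huh7 hepatoma cells harbouring a luciferase neomycin HCV replicon reporter; luciferase luminescence as measure of HCV replicon replication; test concentration not given here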
# [3] = target: Left-right determination factor 2 (Homo sapiens) (UniProt O00292); assay: small molecules binding LEFTY2 protein – biochemical, small-molecule microarray, 635 nm fluorescence scan, primary screen (AID 1110); conditions: higher = more signal
# [4] = target: Calmodulin-1 (Homo sapiens) (UniProt P0DP23); assay: small molecules binding calmodulin-1 with EGTA – biochemical, small-molecule microarray, Cy5-labelled CALM1, profiling panel (AID 1111); conditions: Cy5-CALM1 binding fluorescence, higher = more signal;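 also: labelled calmodulin applied in Tris saline Tween buffer holding calcium plus EGTA and DTT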
# [5] = target: Calmodulin-1 (Homo sapiens) (UniProt P0DP23); assay: small molecules binding Ca-loaded calmodulin-1 – biochemical, small-molecule microarray, Cy5-labelled CALM1, plus calcium, artefact control for SMM control-protein annotation, profiling panel (AID 1112); conditions: Cy5-CALM1 binding fluorescence, higher = more signal;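 also: score merges spot fluorescence with signal to noise from triplicate slides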
# [6] = probe aWnt5a binding to arrayed compounds – biochemical, biotinylated probe, 635/667 nm fluorescence, primary screen (AID 1113); conditions: small-molecule microarray, higher = more signal;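 also: score merges 667 nm fluorescence intensity with signal-to-noise per printed feature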
# [7] = probe aShh binding to arrayed compounds – biochemical, biotinylated probe, 635/667 nm fluorescence, primary screen (AID 1114); conditions: small-molecule microarray, higher = more signal;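 also: probe is biotin-labelled aShh protein from a stem cell growth factor screen; measures binding of labelled protein to compounds printed on the slide; score merges feature fluorescence at 667 nm with signal-to-noise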
# [8] = probe aNog binding to arrayed compounds – biochemical, biotinylated probe, 635/667 nm fluorescence, primary screen (AID 1115); conditions: small-molecule microarray, higher = more signal;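 also: probe is biotinylated aNog protein used at 0.15 µg/mL for 1 h at 4 C; z-score combines 667 nm fluorescence of each spot with its signal to noise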
# [9] = target: Torsin-1A-interacting protein 1 (Homo sapiens) (UniProt Q5JTV8); assay: compound microarray binding of lysate hLAP1 – cell lysate, small-molecule microarray, COS7 lysate, 635/667 nm fluorescence, primary screen (AID 1116); conditions: 635 nm fluorescence, higher = more signal
# [10] = target: Alpha-bungarotoxin (Bungarus multicinctus) (UniProt P60615); assay: compounds binding labelled alpha-BTX control protein – biochemical, small-molecule microarray, Alexa647 label, 635/667 nm fluorescence, artefact control for SMM control protein annotation, profiling panel (AID 1117); conditions: alpha-BTX-A647 binding fluorescence, higher = more signal
# Sequence of Alpha-bungarotoxin (Bungarus multicinctus) (P60615 whole entry, looked up): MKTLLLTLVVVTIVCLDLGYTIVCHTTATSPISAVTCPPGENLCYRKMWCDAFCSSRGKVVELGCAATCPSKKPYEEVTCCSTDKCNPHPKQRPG
# Sequence of Left-right determination factor 2 (Homo sapiens) (O00292 whole entry, looked up): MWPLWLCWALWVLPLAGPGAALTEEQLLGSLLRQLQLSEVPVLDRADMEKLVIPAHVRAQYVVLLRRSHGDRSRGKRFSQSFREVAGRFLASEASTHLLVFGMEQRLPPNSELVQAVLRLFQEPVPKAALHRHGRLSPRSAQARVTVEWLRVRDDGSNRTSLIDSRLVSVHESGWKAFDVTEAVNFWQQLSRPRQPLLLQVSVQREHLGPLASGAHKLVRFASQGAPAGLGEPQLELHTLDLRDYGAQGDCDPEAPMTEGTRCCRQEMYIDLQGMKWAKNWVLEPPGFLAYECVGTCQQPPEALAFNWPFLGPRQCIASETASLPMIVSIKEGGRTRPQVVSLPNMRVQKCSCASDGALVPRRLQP
# Sequence of Torsin-1A-interacting protein 1 (Homo sapiens) (Q5JTV8 whole entry, looked up): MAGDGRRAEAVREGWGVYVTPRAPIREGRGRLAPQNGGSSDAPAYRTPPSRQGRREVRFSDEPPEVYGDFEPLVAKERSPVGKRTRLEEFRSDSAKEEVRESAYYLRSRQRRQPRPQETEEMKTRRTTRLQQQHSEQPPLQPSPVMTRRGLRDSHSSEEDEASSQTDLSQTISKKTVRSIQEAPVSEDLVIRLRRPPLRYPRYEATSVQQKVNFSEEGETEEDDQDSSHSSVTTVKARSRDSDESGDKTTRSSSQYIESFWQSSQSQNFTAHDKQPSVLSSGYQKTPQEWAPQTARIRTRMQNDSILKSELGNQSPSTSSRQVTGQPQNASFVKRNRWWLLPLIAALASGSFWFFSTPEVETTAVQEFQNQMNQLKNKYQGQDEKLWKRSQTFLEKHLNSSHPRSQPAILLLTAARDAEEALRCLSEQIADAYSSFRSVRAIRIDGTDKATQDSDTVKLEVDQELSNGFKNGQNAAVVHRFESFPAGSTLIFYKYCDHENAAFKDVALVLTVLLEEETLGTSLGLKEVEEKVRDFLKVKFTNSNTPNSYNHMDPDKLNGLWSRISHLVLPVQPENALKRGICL
Structure (SMILES),composite z-score [1],z-score [2],composite z-score [3],composite z-score [4],composite z-score [5],composite z-score [6],composite z-score [7],composite z-score [8],composite z-score [9],composite z-score [10]
CN(C)CCCCNC(=O)[C@H]1C[C@H]2C(=O)NCC(=O)N2[C@H]1c1ccc(O)cc1,-0.392,0.143,-0.735,-0.608,0.577,-0.145,-0.501,-0.248,-0.38,0.52
COc1ccc([Si](C)(C)[C@H]2[C@H](CCO)O[C@@]3(C(=O)N(Cc4ccc(NC(=O)[C@H](C)O)cc4)c4ccccc43)[C@@H]2C)cc1,1.42,-5.22,0.378,1.19,0.0314,-0.105,0.318,0.686,0.989,1.24
COc1ccc([Si](C)(C)[C@H]2[C@H](CC(=O)N3Cc4ccccc4C[C@H]3CO)O[C@@]3(C(=O)N(C)c4c(Br)cc(C)cc43)[C@@H]2C)cc1,1.31,-5.13,0.205,0.0634,-0.113,-0.102,-0.164,-0.238,0.656,0.803
CC(C)(C)N1CC=CC23O[C@@H]4/C=C\CCCOC(=O)C4[C@H]2C(=O)N(CCCO)[C@@H]3C1=O (stereo not given in full),-0.751,0.0578,0.178,-0.71,-0.275,-0.172,-0.0192,0.185,-1.37,-1.62
[N-]=[N+]=Nc1ccccc1C[C@@]1(C(=O)NCc2ccccc2)N=C(c2ccc(OCCCO)cc2)O[C@@H]1c1ccccc1N=[N+]=[N-],-0.334,-3.01,-0.0656,1.69,0.683,0.33,0.171,1.18,1.19,1.97
O=C1O[C@@H](c2ccccc2)[C@@H](c2ccccc2)N2[C@@H](c3ccc(OCCO)cc3)[C@]3(C(=O)Nc4ccc(C#CC5(O)CCCCCC5)cc43)[C@@H](C(=O)O)[C@H]12,0.349,-0.687,0.109,1.29,1.03,-0.0495,0.0902,-0.0047,0.835,0.987
COC(=O)[C@@]1(Cc2ccc(F)cc2)[C@H]2c3cc(C(=O)N4CCCC4)n(CCc4ccccn4)c3C[C@H]2CN1C(=O)c1ccccc1,0.724,-0.74,-0.27,1.16,0.42,0.136,0.887,1.53,0.294,0.0045
COC(=O)[C@@]1(Cc2ccc(OC)cc2)[C@H]2c3cc(C(=O)N4CCCC4)n(CCn4cc([N+](=O)[O-])nc4C)c3C[C@H]2CN1C(=O)c1ccccc1,0.0832,-0.432,0.277,2.72,1.21,1.19,2.51,3.12,1.98,0.299
COCC(=C=CC[C@H](O)c1ccccc1OCCO)C[C@H](O)COCc1ccccc1,1.2,-1.51,0.0832,0.324,-0.678,-0.0685,0.275,0.589,1.36,-0.346
CCOC(=O)C1=C[C@@H](C(C)(C)C)N(S(=O)(=O)c2ccc(C)cc2)[C@H]1c1ccc(C#N)cc1,1.41,-2.04,0.282,1.37,0.226,0.055,-0.154,0.618,0.918,1.09
CCOC(=O)C[C@H]1[C@H](OC(=O)c2ccccc2-c2ccccc2)[C@@H](NC(=O)c2ccc3ccccc3c2)c2cc(OCCCO)ccc2N1C(=O)Cc1ccc(OC)cc1,-0.201,-1.6,0.23,0.115,0.0612,-0.0643,0.112,0.257,-0.0261,0.264
COCCCNC(=O)[C@@]1(CCC(=O)OC(C)(C)C)COC(c2ccc(OCCCO)cc2)=N1,1.48,-1.11,-0.148,-0.664,-0.0486,-0.124,-0.0169,-0.603,2.01,0.778
C=CC1c2cc(O)c(OC)cc2CCN1C (stereo not given),-0.728,-1.02,-0.94,0.504,1.04,-0.112,-0.243,-0.348,0.381,-0.383
O=C1N(CCS(=O)(=O)c2ccccc2)c2ccccc2C[C@]12N=C(c1ccc(OCCCO)cc1)O[C@@H]2c1ccccc1,1.42,-1.74,0.845,2.28,0.565,0.0704,-0.0146,0.217,1.93,1.91
CC(C)N1C(=O)C[C@@](C(=O)NCCN2CCOCC2)(c2ccc([N+](=O)[O-])cc2)[C@H]1c1ccc(CO)cc1,-0.0369,0.323,-1.07,-0.701,-0.272,-0.298,-0.221,-0.478,2.15,-0.418
COCCOC(=O)N1C(=O)[C@@]2(c3cc(C#CCCO)ccc31)[C@H](c1ccccc1OCCO)N1[C@H](c3ccccc3)[C@H](c3ccccc3)OC(=O)[C@H]1[C@@H]2C(N)=O,1.41,-1.64,0.416,1.25,-0.0732,0.002,0.0204,-0.467,0.606,1.23
C=CCOC(=O)[C@@H]1[C@H]2C(=O)O[C@H](c3ccccc3)[C@H](c3ccccc3)N2[C@H](c2ccc(OCCOC(=O)[C@H]3C[C@H]4C(=O)NCC(=O)N4[C@H]3c3cccc(OCCO)c3)cc2)[C@@]12C(=O)Nc1ccc(I)cc12,0.534,-0.582,0.553,1.33,0.0237,-0.0327,0.147,-0.381,1.61,1.39
C=CCC(OC(C)=O)[C@@H]1[C@@H](N(Cc2ccc(-c3cccc(C(F)(F)F)c3)o2)C(=O)c2ccc(-c3ccccc3)cc2)c2cc(OCCCO)ccc2N1C(=O)c1ccc2ccccc2c1 (stereo not given in full),-0.701,-0.514,0.27,0.0114,0.255,-0.119,0.0121,-0.399,0.33,0.0035
CO[C@H]1O[C@H](CO)[C@@H](OC(=O)Nc2ccccc2-c2ccccc2)[C@H](OC(=O)Nc2ccccc2)[C@H]1OC(=O)Nc1ccccc1,0.922,-2.49,0.732,1.27,-0.144,0.169,0.269,0.225,1.07,1.64
COCCOC(=O)N1C(=O)[C@@]2(c3ccccc31)[C@H](c1ccc(O)cc1)N1[C@H](c3ccccc3)[C@H](c3ccccc3)OC(=O)[C@H]1[C@@H]2C(=O)N1CCCCCCC1,1.34,-2.23,1.51,2.52,1.34,0.65,3.03,3.42,4.5,3.04
COC(=O)[C@H](Cc1ccccc1)N1CC2=CCCC=C[C@@H]2[C@H]1[C@H](O)Cc1ccccc1,0.216,-1.74,-0.149,1.09,-0.749,-0.0977,0.427,1.79,0.545,0.831
COc1ccc(C(O)C2C=CC3C(=O)N(C)C(=O)C3N2N(c2ccccc2)c2ccccc2)cc1 (stereo not given),-1.14,-0.336,-0.302,0.531,0.625,0.0102,-0.0843,0.83,0.74,0.844
C=C(CCCC)C(=O)CC[C@@H](OC(=O)c1ccccc1-c1ccccc1C(=O)O)c1ccccc1OCCO,1.19,-2.84,0.0268,0.525,-0.954,-0.096,-0.0904,-0.147,2.43,0.16
CN(C)C(=O)[C@@]1(Cc2ccccc2CN=[N+]=[N-])COC(c2ccc(OCCCO)cc2)=N1,1.37,-2,-1.09,0.809,0.812,-0.0478,0.0483,-0.226,-0.383,1.3
O=C1NC(=O)C2C1C=CC(C(O)c1ccc([N+](=O)[O-])cc1)N2Nc1ccccn1 (stereo not given),-0.382,0.403,0.33,0.259,-0.746,-0.102,-0.138,0.0193,0.45,-0.011
COc1ccc(CCNC(=O)[C@@H]2c3ccccc3C(=O)N(Cc3ccccc3OC)[C@H]2c2ccc(CO)cc2)cc1,1.16,-1.27,-0.321,0.527,-0.103,-0.0398,-0.423,0.938,0.966,0.75
